Shown are actives, neighbours in structure and some others; about 7.3% of the full set was active somewhere.
Luciferase inh = Firefly luciferase inhibition profiling of diverse chemical library using quantitative high-throughput screening; 76,000 compounds, 2.5% hits; Potency, µM (series often up to 115 µM), most hits filed as inhibitors; purified P. pyralis luciferase, luminescence, biochemical; note: nearly all actives have a fitted effect of over 65% in size
Target sequence (P08659 whole entry, looked up): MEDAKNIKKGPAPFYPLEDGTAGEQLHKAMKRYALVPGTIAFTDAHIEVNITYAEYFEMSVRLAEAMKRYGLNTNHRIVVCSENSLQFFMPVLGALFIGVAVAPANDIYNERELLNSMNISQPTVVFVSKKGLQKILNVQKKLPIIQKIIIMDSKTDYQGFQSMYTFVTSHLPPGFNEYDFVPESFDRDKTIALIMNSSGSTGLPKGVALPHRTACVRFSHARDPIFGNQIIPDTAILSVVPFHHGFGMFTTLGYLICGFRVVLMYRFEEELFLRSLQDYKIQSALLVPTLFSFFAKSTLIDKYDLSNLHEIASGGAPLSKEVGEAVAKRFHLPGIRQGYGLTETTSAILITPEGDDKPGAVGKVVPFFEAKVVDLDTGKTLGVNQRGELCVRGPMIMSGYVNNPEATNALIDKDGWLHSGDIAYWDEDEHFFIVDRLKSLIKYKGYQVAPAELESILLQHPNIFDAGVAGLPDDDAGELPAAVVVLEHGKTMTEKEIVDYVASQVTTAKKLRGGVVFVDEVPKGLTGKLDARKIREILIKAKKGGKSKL
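Luminescence read by CCD imaging after purified firefly luciferase (10nM final) was added to substrate buffer holding 10uM D-luciferin and 10uM ATP, pH 7.5, pre-dosed with compound.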
HEK293 viab = GF-AFC viability counterscreen for inhibitors of alpha-synuclein gene (SNCA) expression; HEK-293-SNCA-luc viability, GF-AFC fluorescence, 24 h; Potency, µM (top dose mostly 57.1 µM), most hits filed as cytotoxic; 150,000 compounds, 0.12% hits; AID 1671193, 2021; note: nearly all actives have a fitted effect of over 30% in size
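Cytotoxicity counterscreen: after 24 h compound treatment of genome-edited SNCA-luciferase HEK-293 cells, live-cell protease substrate GF-AFC read by fluorescence after 30 min; activity scaled between DMSO (0%) and medium-only (-100%), curves Hill-fitted.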
3T3 cytotox = Cytotoxic Profiling in NIH 3T3 Cell Line of Diverse Libraries Using Quantitative High-Throughput Screening; NIH 3T3 viability, CellTiter-Glo ATP luminescence, 48-72 h; Potency, µM (series often up to 96.7 µM), actives largely listed as inhibitors; 94,000 compounds, 4.3% hits; note: nearly all actives have a fitted effect of over 55% in size
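Luminescent ATP readout (CellTiter-Glo, 10 min RT) after 48 or 72 hr compound exposure of NIH 3T3 cells seeded at 400 cells/well in 1536-well format; quantitative HTS.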
IP6K1 inh = Primary qHTS assay for small molecule inhibitors of Inositol hexaphosphate kinase 1 (IP6K1) | Inositol hexakisphosphate kinase 1 (Homo sapiens), Q92551 | IP6K1 kinase, ADP-Glo luminescence, 2 h; active compounds read low | activity change, % (series mostly up to about 58 µM) | 140,000 compounds, 0.81% hits | AID 1645851, 2021; in the data active = activity change below about -25%
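ADP-Glo luminescence measures ADP made by human IP6K1 during a 2 h RT reaction with ATP/IP6 (mix at 1.3 mM/130 uM); top library doses 57.5 and 19.1 uM final.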
HEK cytotox = Cytotoxic Profiling in HEK 293 Cell Line of Diverse Libraries Using Quantitative High-Throughput Screening | HEK 293 viability, ATP luminescence (CellTiter-Glo), 48-72 h | Potency, µM (top dose mostly 115 µM), most hits filed as inhibitors | 94,000 compounds, 6.6% hits | AID 1345083, 2018; note: nearly all actives have a fitted effect of over 60% in size
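Viability of HEK 293 cells, plated at 250 cells/well, was judged by cellular ATP after compound treatment for 48 or 72 hr. Luminescence was imaged 10 min after CellTiter-Glo addition at room temperature.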
SNCA expr inhib = Primary qHTS assay for inhibitors of alpha-synuclein gene (SNCA) expression; HEK-293 SNCA-luciferase knock-in, luminescence, 24 h; Potency, µM (doses to about 57.2 µM), actives largely listed as inhibitors; 140,000 compounds, 0.17% hits; AID 1671194, 2021; note: nearly all actives have a fitted effect of over 45% in size
Hits are given with their value; n = inactive; u = inconclusive; x = not tested or not shown; [ ] = another dose, or the depositor's remark. Unless noted, calls come from the whole dose curve; as a rule, active = well fitted curve in the direction sought with a large enough effect; inconclusive = small, poorly fitted or top-dose-only effect, or another doubt; inactive = no such curve, though single readings can be large; an effect the other way counts as inactive or inconclusive.

SMILES	Luciferase inh	HEK293 viab	3T3 cytotox	IP6K1 inh	HEK cytotox	SNCA expr inhib
O=c1cc(-c2cccnc2)oc2c(NCc3ccc(F)cc3)nccc12	n	n	50.1µM	n	n	n
Cc1ccc(-c2nc3cccnc3s2)cc1NC(=O)Cc1ccccc1	x	n	x	n	x	n
Cc1cc2c(-c3cccc(S(C)(=O)=O)c3)nc(-c3c(C)noc3C)cc2[nH]1	n	n	8.91µM	n	u	n
COc1ccc(N2C(=O)C3(CCCCC3)C2C(=O)N2CCN(CC(C)C)CC2)cc1 (configuration not stated)	n	n	n	n	n	n
O=C(COc1ccccc1)Nc1ccc([C@@H](O)[C@H]2COCC(=O)N2Cc2ccc(C(F)(F)F)cc2)cc1	n	n	u	n	40µM	n
O=C(Cc1ccsc1)Nc1cccc(-c2nnc3n2CCCC3)c1	n	n	n	n	n	n
Cc1n[nH]c(C)c1Cc1ccc(C(=O)N2CCC(CCOc3ccc(F)cc3)C2)o1 (configuration not stated)	n	u	35µM	n	22µM	u
Cc1ccc(Cn2ccn3nc(-c4ccccc4)c(CO)c3c2=O)cc1	u	n	u	n	u	n
COc1cncc(Nc2ncc(-c3cccnc3)c3c2OCC3)c1	n	n	u	n	u	n
COc1ccc(-c2noc(-c3nnn4c3COC(c3ccc(C)cc3C)C4)n2)cc1OC (configuration not stated)	n	n	n	n	n	n
COc1cccc(-c2noc(CC3CCN(C(=O)c4ccc(F)c(F)c4)CC3)n2)c1	n	u	u	n	u	n
O=C(NC1CC1)C1CCN(C(=O)c2ncn3c2COC(c2ccc(F)cc2)C3)CC1 (configuration not stated)	35µM	n	n	n	n	n
COc1ccc(-c2cc(N3CCCC(NC(=O)c4ccc(C)cc4C)C3)n[nH]2)cc1 (configuration not stated)	16µM	n	n	n	u	n
O=c1n(-c2ccc([N+](=O)[O-])cc2)nc2n1CCN(Cc1ccc(F)cc1)C2	n	n	u	n	35.5µM	n
CCN1C(=O)CCN(C(=O)c2cc(C)n(C)n2)CC12CCOCC2	x	n	n	n	n	n
Cc1ccsc1C(=O)NC1CCCN(c2cc(-c3ccc(F)cc3)[nH]n2)C1 (configuration not stated)	u	u	u	n	u	n
Cc1nc(CCC(=O)N2CCn3nc(C(=O)Nc4ccccc4)cc3C2)n[nH]1	28µM	n	n	n	n	n
COCc1ccc(C(=O)N2CC[C@@H](NC(=O)c3cnccn3)[C@H](O)C2)o1	n	n	n	n	n	n
COc1ccccc1-c1cccc(CN2CCC(NC(=O)Nc3ccccc3)CC2)c1	x	n	17.8µM	n	22.4µM	n
CC1CCCN(C(=O)c2cc3c(s2)CCN(C(=O)c2ccc(Cl)cc2)C3)C1 (configuration not stated)	n	n	u	n	44.7µM	n
CCC1(C2CCN(C(=O)CCc3ccccc3)CC2)NC(=O)N(CCc2scnc2C)C1=O (configuration not stated)	n	n	n	n	n	n
CC(=O)N1CCCC(c2[nH]ccc2C(=O)NCCCn2cccn2)C1 (configuration not stated)	n	n[12.5 µM]	n	n	n	n
C[C@H]1[C@@H]2[C@H]3OC(=O)[C@@H](C)[C@@H]3CC[C@@]2(C)CC[C@@H]1NC(=O)c1ccc(C#N)cc1	n	n	89µM	n	u	n
O=C(NCc1ccc(F)cc1)N1CC[C@@H]2COC(=O)N(Cc3ccccc3)[C@@H]2C1	x	n	u	n	u	n
O=C(Nc1cccc(-c2nnc3n2CCCC3)c1)c1cc(C2CC2)[nH]n1	20µM	n	n	n	n	n
SMILES	Luciferase inh	HEK293 viab	3T3 cytotox	IP6K1 inh	HEK cytotox	SNCA expr inhib
O=C(c1cccnc1)N1CC(n2cc(COCc3ccccc3)nn2)C1	x	n	n	n	n	n
c1cc(N2CCOCC2)ncc1-c1noc([C@@H]2CCCN2)n1	56µM	n	n	n	n	n
O=C(NCc1cccc(Cl)c1)c1nc2sccn2c1-c1ccc(C(F)(F)F)cc1	x	n	u	n	u	n
O=C(NC1CCCC1)N1CCC(C(=O)N2CCCC(c3nc4ccncc4[nH]3)C2)CC1 (configuration not stated)	x	n	n	n	u	n
CCOC(=O)CC1(NC(=O)N2CCc3c(nc(-c4ccccc4)[nH]c3=O)C2)CCCCC1	n	n	n	n	n	n
COc1ccc(C)cc1C(=O)N1CCc2onc(-c3ccccc3F)c2C1	n	n	n	n	28µM	n
O[C@@H]1C[C@@H](c2nc(Cc3ccc(F)cc3Cl)no2)N(Cc2ccc(OC(F)(F)F)cc2)C1	n	n	u	n	39.8µM	n
COCCCNC(=O)c1csc(N2CCN(c3ccccc3)CC2)n1	n	n	n	n	u	n
CN1CCN(c2cc(=O)c3ccnc(-c4ccnn4C)c3o2)CC1	n	n	39.8µM	n	n	u
CCN1CCN(C(=O)c2ccc3nnc(Cc4ccco4)n3c2)CC1	x	n	n	n	n	n
COc1ccc(NC(=O)Nc2cccc(-c3ccc(N4CCC(C)CC4)nn3)c2)cc1OC	0.1µM	n	u	n	u	u
O=C(NCC(=O)N1CCC(c2ccccc2)CC1)c1cccc(-c2ccsc2)c1	x	n[12.5 µM]	u	n	35µM	n
CCOC(=O)C1CCCN(C(=O)C2CC(c3ccc(CC)cc3)CN(C(=O)c3ccoc3)C2)C1 (configuration not stated)	n	n	u	n	44.7µM	n
O=C(c1ccccn1)N1CCC(Cc2ccc(COc3ccncc3)cc2)CC1	x	n	25µM	n	u	n
COc1ccc(C)cc1NC(=O)N1C[C@@H](F)C[C@H]1C(=O)N1CCCCC1	n	n	35.5µM	n	n	n

Assay outcomes deposited in PubChem by National Center for Advancing Translational Sciences (NCATS).
